Source: the supplement of paper PMC4466140

molecular target: AgAbp1; assay: SPOT peptide array binding signal intensity (averaged, normalized) (arbitrary units (background-subtracted, floor 0; scale differs between SH3 domains)); higher = stronger binding of the SH3 domain to the peptide
Outline: (§1)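 GST-fused SH3 domains, from four yeast species, were produced in E. coli BL21(DE3) and captured on glutathione Sepharose. Membranes of cellulose carrying synthetic 15-mer peptides, in which cysteines had been replaced by serines, were exposed to each domain at 10 μg/ml overnight at 4°C in TBS-based blocking buffer. After anti-GST antibody, an HRP anti-mouse secondary and luminol, spots were imaged and quantified using Genespotter. Binding signal is normalized and background-subtracted spot intensity, averaged over replicates, in arbitrary units that differ between domains.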

Binder | SPOT peptide array binding signal intensity
KNRKNLPTIPIRLSG | 4080

molecular target: AgBbc1; assay: as above
Outline: as §1

Binder | SPOT peptide array binding signal intensity
KNRKNLPTIPIRLSG | 456

molecular target: AgBem1-D1; assay: as above
Outline: as §1

Binder | SPOT peptide array binding signal intensity
KNRKNLPTIPIRLSG | 144

molecular target: AgBzz1-D1; assay: as above
Outline: as §1

Binder | SPOT peptide array binding signal intensity
KNRKNLPTIPIRLSG | 104

molecular target: AgBzz1-D2; assay: as above
Outline: as §1

Binder | SPOT peptide array binding signal intensity
KNRKNLPTIPIRLSG | 35

molecular target: AgCyk3; assay: as above
Outline: as §1

Binder | SPOT peptide array binding signal intensity
KNRKNLPTIPIRLSG | 1

molecular target: AgFus1; assay: as above
Outline: as §1

Binder | SPOT peptide array binding signal intensity
KNRKNLPTIPIRLSG | 63

molecular target: AgHof1; assay: as above
Outline: as §1

Binder | SPOT peptide array binding signal intensity
KNRKNLPTIPIRLSG | 240

molecular target: AgHse1; assay: as above
Outline: as §1

Binder | SPOT peptide array binding signal intensity
KNRKNLPTIPIRLSG | 206

molecular target: AgLsb1; assay: as above
Outline: as §1

Binder | SPOT peptide array binding signal intensity
KNRKNLPTIPIRLSG | 318

molecular target: AgLsb4; assay: as above
Outline: as §1

Binder | SPOT peptide array binding signal intensity
KNRKNLPTIPIRLSG | 108

molecular target: AgMyo5; assay: as above
Outline: as §1

Binder | SPOT peptide array binding signal intensity
KNRKNLPTIPIRLSG | ≤ 0

molecular target: AgNbp2; assay: as above
Outline: as §1

Binder | SPOT peptide array binding signal intensity
KNRKNLPTIPIRLSG | 1360

molecular target: AgRvs167; assay: as above
Outline: as §1

Binder | SPOT peptide array binding signal intensity
KNRKNLPTIPIRLSG | 5.83

molecular target: AgSho1; assay: as above
Outline: as §1

Binder | SPOT peptide array binding signal intensity
KNRKNLPTIPIRLSG | 4630

molecular target: AgSla1-D1-D2; assay: as above
Outline: as §1

Binder | SPOT peptide array binding signal intensity
KNRKNLPTIPIRLSG | 402

molecular target: AgSla1-D3; assay: as above
Outline: as §1

Binder | SPOT peptide array binding signal intensity
KNRKNLPTIPIRLSG | 7

molecular target: CaAbp1-D1; assay: as above
Outline: as §1

Binder | SPOT peptide array binding signal intensity
KNRKNLPTIPIRLSG | 1420

molecular target: CaAbp1-D2; assay: as above
Outline: as §1

Binder | SPOT peptide array binding signal intensity
KNRKNLPTIPIRLSG | 3510

molecular target: CaBbc1; assay: as above
Outline: as §1

Binder | SPOT peptide array binding signal intensity
KNRKNLPTIPIRLSG | 1560

molecular target: CaBem1-D1; assay: as above
Outline: as §1

Binder | SPOT peptide array binding signal intensity
KNRKNLPTIPIRLSG | 22

molecular target: CaBzz1-D1; assay: as above
Outline: as §1

Binder | SPOT peptide array binding signal intensity
KNRKNLPTIPIRLSG | 221

molecular target: CaBzz1-D2; assay: as above
Outline: as §1

Binder | SPOT peptide array binding signal intensity
KNRKNLPTIPIRLSG | 67.2

molecular target: CaCyk3; assay: as above
Outline: as §1

Binder | SPOT peptide array binding signal intensity
KNRKNLPTIPIRLSG | 8

molecular target: CaFus1; assay: as above
Outline: as §1

Binder | SPOT peptide array binding signal intensity
KNRKNLPTIPIRLSG | 382

molecular target: CaHof1; assay: as above
Outline: as §1

Binder | SPOT peptide array binding signal intensity
KNRKNLPTIPIRLSG | 0.25

molecular target: CaHse1; assay: as above
Outline: as §1

Binder | SPOT peptide array binding signal intensity
KNRKNLPTIPIRLSG | 28.2

molecular target: CaLsb1; assay: as above
Outline: as §1

Binder | SPOT peptide array binding signal intensity
KNRKNLPTIPIRLSG | 0.5

molecular target: CaLsb4; assay: as above
Outline: as §1

Binder | SPOT peptide array binding signal intensity
KNRKNLPTIPIRLSG | 1340

molecular target: CaMyo5; assay: as above
Outline: as §1

Binder | SPOT peptide array binding signal intensity
KNRKNLPTIPIRLSG | ≤ 0

molecular target: CaNbp2; assay: as above
Outline: as §1

Binder | SPOT peptide array binding signal intensity
KNRKNLPTIPIRLSG | 398

molecular target: CaRvs167; assay: as above
Outline: as §1

Binder | SPOT peptide array binding signal intensity
KNRKNLPTIPIRLSG | 283

molecular target: CaRvs167-3; assay: as above
Outline: as §1

Binder | SPOT peptide array binding signal intensity
KNRKNLPTIPIRLSG | 23.8

molecular target: CaSho1; assay: as above
Outline: as §1

Binder | SPOT peptide array binding signal intensity
KNRKNLPTIPIRLSG | 1100

molecular target: CaSla1-D1-D2; assay: as above
Outline: as §1

Binder | SPOT peptide array binding signal intensity
KNRKNLPTIPIRLSG | 672

molecular target: CaSla1-D3; assay: as above
Outline: as §1

Binder | SPOT peptide array binding signal intensity
KNRKNLPTIPIRLSG | ≤ 0

molecular target: ScAbp1; assay: as above
Outline: as §1

Binder | SPOT peptide array binding signal intensity
KNRKNLPTIPIRLSG | 634

molecular target: ScBbc1; assay: as above
Outline: as §1

Binder | SPOT peptide array binding signal intensity
KNRKNLPTIPIRLSG | 46.8

molecular target: ScBem1-D1; assay: as above
Outline: as §1

Binder | SPOT peptide array binding signal intensity
KNRKNLPTIPIRLSG | 19

molecular target: ScBzz1-D1; assay: as above
Outline: as §1

Binder | SPOT peptide array binding signal intensity
KNRKNLPTIPIRLSG | 35.5

molecular target: ScBzz1-D2; assay: as above
Outline: as §1

Binder | SPOT peptide array binding signal intensity
KNRKNLPTIPIRLSG | 7

molecular target: ScCyk3; assay: as above
Outline: as §1

Binder | SPOT peptide array binding signal intensity
KNRKNLPTIPIRLSG | 17

molecular target: ScFus1; assay: as above
Outline: as §1

Binder | SPOT peptide array binding signal intensity
KNRKNLPTIPIRLSG | 63

molecular target: ScHof1; assay: as above
Outline: as §1

Binder | SPOT peptide array binding signal intensity
KNRKNLPTIPIRLSG | 3

molecular target: ScHse1; assay: as above
Outline: as §1

Binder | SPOT peptide array binding signal intensity
KNRKNLPTIPIRLSG | 582

molecular target: ScLsb1; assay: as above
Outline: as §1

Binder | SPOT peptide array binding signal intensity
KNRKNLPTIPIRLSG | 462

molecular target: ScLsb2; assay: as above
Outline: as §1

Binder | SPOT peptide array binding signal intensity
KNRKNLPTIPIRLSG | 824

molecular target: ScLsb3; assay: as above
Outline: as §1

Binder | SPOT peptide array binding signal intensity
KNRKNLPTIPIRLSG | 2010

molecular target: ScLsb4; assay: as above
Outline: as §1

Binder | SPOT peptide array binding signal intensity
KNRKNLPTIPIRLSG | 80

molecular target: ScMyo3; assay: as above
Outline: as §1

Binder | SPOT peptide array binding signal intensity
KNRKNLPTIPIRLSG | 4.5

molecular target: ScMyo5; assay: as above
Outline: as §1

Binder | SPOT peptide array binding signal intensity
KNRKNLPTIPIRLSG | 1

molecular target: ScNbp2; assay: as above
Outline: as §1

Binder | SPOT peptide array binding signal intensity
KNRKNLPTIPIRLSG | 1180

molecular target: ScPex13; assay: as above
Outline: as §1

Binder | SPOT peptide array binding signal intensity
KNRKNLPTIPIRLSG | 148

molecular target: ScRvs167; assay: as above
Outline: as §1

Binder | SPOT peptide array binding signal intensity
KNRKNLPTIPIRLSG | 774

molecular target: ScSho1; assay: as above
Outline: as §1

Binder | SPOT peptide array binding signal intensity
KNRKNLPTIPIRLSG | 5890

molecular target: ScSla1-D1-D2; assay: as above
Outline: as §1

Binder | SPOT peptide array binding signal intensity
KNRKNLPTIPIRLSG | 2930

molecular target: ScSla1-D3; assay: as above
Outline: as §1

Binder | SPOT peptide array binding signal intensity
KNRKNLPTIPIRLSG | 27.8

molecular target: SpAbp1-D1; assay: as above
Outline: as §1

Binder | SPOT peptide array binding signal intensity
KNRKNLPTIPIRLSG | 1210

molecular target: SpBbc1; assay: as above
Outline: as §1

Binder | SPOT peptide array binding signal intensity
KNRKNLPTIPIRLSG | 5.5

molecular target: SpBzz1-D1; assay: as above
Outline: as §1

Binder | SPOT peptide array binding signal intensity
KNRKNLPTIPIRLSG | 512
